The text below walks through data of PubChem BioAssay AID504652 (National Center for Advancing Translational Sciences (NCATS), 2011).

“And” between values parts separate entries of the source, which are not always exact repeats. Equal values may be shown once. About 11,000 (3.1%) of roughly 360,000 compounds were called active. Rule as the data show it: active = activity change below about -30%; inactive = the rest. What follows is part of a selection rich in actives, with near analogues and random picks from the rest.
% is scaled to controls: 0 for no effect and ±100 for the full control effect.

Chain of D(1A) dopamine receptor (Homo sapiens) (P21728 whole entry, looked up): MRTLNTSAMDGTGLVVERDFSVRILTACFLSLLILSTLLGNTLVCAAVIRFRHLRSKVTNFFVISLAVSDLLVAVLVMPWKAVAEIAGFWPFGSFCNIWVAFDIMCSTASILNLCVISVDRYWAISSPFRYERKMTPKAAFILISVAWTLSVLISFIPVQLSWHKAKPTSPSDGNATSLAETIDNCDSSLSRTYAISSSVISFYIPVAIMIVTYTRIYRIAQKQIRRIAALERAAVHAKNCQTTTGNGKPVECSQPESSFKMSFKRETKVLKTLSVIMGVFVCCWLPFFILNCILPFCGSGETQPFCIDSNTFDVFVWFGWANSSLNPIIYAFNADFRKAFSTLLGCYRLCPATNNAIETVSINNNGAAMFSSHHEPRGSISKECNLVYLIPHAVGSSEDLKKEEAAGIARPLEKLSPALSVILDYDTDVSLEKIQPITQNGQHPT

This test has as its target D(1A) dopamine receptor (Homo sapiens) (UniProt P21728). Nature of the test: Antagonist of Human D 1 Dopamine Receptor: qHTS. Particulars: HEK293 TREx D1 cells, calcium flux, dopamine EC80; at 10 µM; active compounds read low. An outline of the steps: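 Compound effects on dopamine-evoked calcium signalling were measured in tetracycline-induced HEK293 Trex D1 cells. Dopamine at EC80 followed a 180 s compound pre-read, and fluorescence was tracked kinetically for 180 s more.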
In general terms: Quantitative high-throughput screening tests each substance at several concentrations.
With `Cc1cc(C(=O)Nc2ccc(C)c(S(=O)(=O)N3CCOCC3)c2)c2ccccc2n1`, the activity change, negative = inhibition was 11.4% (inactive).
The value for `Cc1ccc(CNS(=O)(=O)c2ccc(-c3cc(C(F)(F)F)on3)s2)cc1` was 0.708% (inactive); that for `COc1ccccc1NC(=O)C1=C(C)Nc2nc(SCC(=O)c3ccc(C)cc3)nn2C1c1ccccc1C` (stereo not given) was 4.06% (inactive).
For `CCN(Cc1ccccc1)C(=O)c1cn(-c2cccc(OC)c2)c(=O)c2ccccc12` the value was -4.13% (inactive); for `O=C(CSc1nnc(-c2c[nH]c3ccccc23)n1-c1ccc(F)cc1)NCc1ccco1`, 3.17% (inactive).
For `CCCCCCCCCCCC(=O)O` the value was -4.71% (inactive); for `Cc1cc2n(n1)C(c1cc(C(C)(C)C)c(O)cc1O)Nc1ccccc1-2` (stereo not given), 0.223% (inactive); for `O=C(NCc1ccco1)c1ccc(NS(=O)(=O)c2cccc([N+](=O)[O-])c2)cc1`, -51.9% (active).
Take `Cn1nc(C(F)(F)F)c(-c2ccc(F)cc2)c1NC(=O)CSCC(=O)O`: the activity change, negative = inhibition was 8.45% (inactive).
`N#Cc1cccc(NC(=O)CN2CCCCCC2)c1`: the activity change, negative = inhibition was -7.3% (inactive).
The value for `O=C1/C(=C/c2ccc(F)cc2)SC(=S)N1CCCC(=O)N1CCCCC1CCO` (stereo not given) was -30.8% (active); that for `CCc1nn(CC(=O)Nc2cc(C)cc(C)c2)c(=O)c2cc3sccc3n12` was 3.41% (inactive); that for `NC(=O)C1CCN(C(=O)c2cccc(NC(=O)c3nsc4ccccc34)c2)CC1` was 7.53% (inactive).
Take `CN1CCN(c2ccc([N+](=O)[O-])c(Sc3nc4ccccc4[nH]3)c2)CC1`: the activity change, negative = inhibition is -1.85% (inactive).
As for `COc1ccc(N(CC(=O)NC2CCCCC2)S(=O)(=O)c2c(C)[nH]c(=O)[nH]c2=O)cc1`, the activity change, negative = inhibition was -34% (active).
For the compound `CC1=C(C(=O)OCC(C)C)C(c2ccc(OCc3ccccc3)cc2)N2C(=O)CCSC2=N1` (stereo not given), the activity change, negative = inhibition was 4.42% (inactive).
The value for `Cc1ccc2nc(COc3ccc(N(C)S(=O)(=O)c4ccccc4)cc3)cc(=O)n2c1` was -32.1% (active); that for `Cn1c(=O)c2c(-c3ccccc3Br)n(Cc3ccccc3)cc2n(C)c1=O` was -11.3% (inactive); that for `COc1ccc(CC(=O)N2CC(=O)Nc3ccc(Br)cc3C2c2ccc(F)cc2)cc1OC` (stereo not given) was 1.32% (inactive).
On to `Cc1ccc(NC(=O)CSc2nc3c([nH]c4ccccc43)c(=O)n2-c2ccccc2)cc1Cl`, for which the activity change, negative = inhibition was -8.44% (inactive).
With `CC(C)(C)C1CCc2c(sc(NC(=O)c3ccccc3F)c2C(=O)N2CCCCC2)C1` (stereo not given), the activity change, negative = inhibition is 4.22% (inactive).
In the case of `CSc1ccccc1NC(=O)CCS(=O)(=O)c1nc(-c2cccs2)cc(C(F)(F)F)n1`, the activity change, negative = inhibition is 2.34% (inactive).
For `Cc1ccc2[nH]c3c(=O)n(CC(=O)NC(C)C)ncc3c2c1`, the activity change, negative = inhibition is 5.41% (inactive).
For `COc1ccc(CNS(=O)(=O)c2cc3c4c(c2)CCN4C(=O)CC3)cc1` the value was -7.89% (inactive) and -23.2% (inactive); for `COC(=O)c1sc(-c2ccc(C(C)(C)C)cc2)cc1NC(=O)/C=C/C(=O)O`, -37% (active).
For `COc1cccc(CNC(=O)Cc2csc(Nc3nc(=S)[nH]c4ccccc34)n2)c1` the value was -0.499% (inactive); for `Cc1ccc(Cl)cc1NC(=O)CSc1nc2ccccc2nc1Cc1ccccc1`, 3.51% (inactive).
Regarding `CC(C)CC(=O)NCC(c1ccc2c(c1)OCO2)N1CCN(c2ccc(F)cc2)CC1` (stereo not given), the activity change, negative = inhibition is 19.3% (inactive).
The value for `COc1ccccc1CNC(=O)CCn1c(=O)c2ccccc2n(CC(=O)Nc2cccc(Cl)c2)c1=O` was -3.25% (inactive).
In the case of `O=C(NCc1ccc(Cl)cc1)c1cc2c(nc3sccn32)s1`, the activity change, negative = inhibition was -58.9% (active).
The value for `CC(=O)c1cc(C#N)c(SCC(=O)Nc2nccs2)nc1C` was 2.32% (inactive); that for `Cc1ccc(NC(=O)c2ccn(C(=O)Nc3ccccc3)n2)c(C)c1` was 4.19% (inactive).
The value for `CCCCNc1ccc(-c2nc(-c3ccncc3)no2)cc1[N+](=O)[O-]` was 10.8% (inactive); that for `COc1ccc(CNC(=O)Cc2coc3ccc(C(C)C)cc23)cc1` was -5.84% (inactive); that for `CC(NC(=O)c1cc(Sc2ccc(F)cc2F)nc2ccccc12)c1ccccc1` (stereo not given) was -44.9% (active).
For `CCc1ccccc1NC(=O)c1ccc(F)c(S(=O)(=O)NC2CCCCCC2)c1` the value was -16.4% (inactive).
Consider `O=C(Nc1ccc2c(c1)OCCO2)c1ccoc1`, for which the activity change, negative = inhibition was 15.7% (inactive).
As for `Oc1ccc(Cl)cc1C1C=C(c2ccc3c(c2)OCO3)NC(c2c(F)cccc2Cl)N1` (stereo not given), the activity change, negative = inhibition was -6.98% (inactive).
For `Cc1cc(C)nc(NC(=O)/C=C/c2ccc(Cl)cc2)n1` the value was 4.01% (inactive).
As to `Cn1cc(S(=O)(=O)Nc2ccc(Cl)cc2Cl)c(=O)n(C)c1=O`, the activity change, negative = inhibition is 1.88% (inactive).
The value for `O=C1Nc2cc(Cl)c(Cl)cc2N(O)N1c1cc(Cl)cc(Cl)c1` was -76.7% (active); that for `CC(C)(O)C#Cc1ccc(CN2CCC(CO)(CCc3ccccc3)CC2)cc1` was 10.7% (inactive); that for `COc1ccccc1CNS(=O)(=O)c1cc(Br)cc2c1N(C(C)=O)C(C)C2` (stereo not given) was 7.16% (inactive).
The value for `Cc1ccccc1NC(=O)Cn1c(=O)n(CC2CCC(C(=O)NCCc3ccccc3)CC2)c(=O)c2ccccc21` (stereo not given) was -13.6% (inactive); that for `O=C(Nc1ccc2nc(SCC(=O)N3CCCc4ccccc43)sc2c1)c1ccc(F)cc1` was -9.64% (inactive); that for `CC1CCN(C(=O)C2CCN(S(=O)(=O)N3CCC4(CC3)OCCO4)CC2)CC1` was -37.8% (active).
In the case of `Cn1nccc1C(=O)N1CCCC(C(=O)c2ccc(Oc3ccccc3)cc2)C1` (stereo not given), the activity change, negative = inhibition is -33% (active).
Consider `COC(=O)c1cnn(-c2ccc(C(=O)Nc3ccc(OC(F)(F)F)cc3)cc2)c1N`, for which the activity change, negative = inhibition is -10.8% (inactive).
On to `CC(=O)Nc1ccc2nc(SCCOc3cc(C)cc(C)c3)sc2c1`, for which the activity change, negative = inhibition was -35.7% (active).
For `COc1ccc(NC(=O)c2ccc3oc(=O)c(S(=O)(=O)c4ccc(F)cc4)cc3c2)c(OC)c1` the value was 4.65% (inactive); for `CN1C(=O)c2[nH]nc(-c3ccc(F)cc3)c2C1c1ccccn1` (stereo not given), -12.2% (inactive); for `CCN(CC)CCN(C(=O)c1cc(Cl)sc1Cl)c1nc2cc3c(cc2s1)OCO3`, -2.46% (inactive).
The value for `CCOC(=O)c1c(NC(=O)C(C)Sc2c[nH]c3ccccc23)sc2c1CCC2` (stereo not given) was 4.04% (inactive); that for `COc1ccc(NC(=O)CSc2nnc(-c3cccs3)n2Cc2ccco2)cc1OC` was 8.42% (inactive).
For `CCOC(=O)C1=C(CN2CCc3ccccc32)NC(=O)NC1c1ccc(Cl)cc1` (stereo not given) the value was 19.3% (inactive); for `COc1cc(C(=O)NCc2ccc3c(c2)cc(C)n3C)cc(OC)c1OC`, -1.99% (inactive).
Take `O=C(OCc1cc(=O)n2ccsc2n1)C1(c2ccc(Cl)cc2)CC1`: the activity change, negative = inhibition was 5.81% (inactive).
Consider `O=S(=O)(c1ccccc1)c1nc(-c2ccccc2)oc1NCCCN1CCOCC1`, for which the activity change, negative = inhibition was -15% (inactive).
For `CCC(C(=O)N1CCN(S(=O)(=O)c2sc(C(=O)O)c(C)c2C(=O)O)CC1)c1ccccc1` (stereo not given), the activity change, negative = inhibition was -4.86% (inactive).
The value for `COCCNC(=O)c1ccc(S(=O)(=O)c2ccc(Cl)cc2)c(NC(C)=O)c1` was -3.29% (inactive).
For `COc1ccc(Cl)cc1-n1c(CCC(=O)O)ccc1-c1ccc(C)cc1` the value was -15.3% (inactive); for `O=C(Nc1ccc(-c2nc3cc(NC(=O)c4ccccc4Cl)ccc3o2)cc1)c1ccccc1Cl`, 6.02% (inactive).
Regarding `O=C(NC1(C(F)(F)F)N=C(c2ccccc2)N(C2CCCCC2)C1=O)c1ccccc1F` (stereo not given), the activity change, negative = inhibition was -5.87% (inactive).
For `O=C(O)CS/C(=C\c1ccc(F)cc1)c1nc2ccccc2s1` the value was -33.3% (active); for `CCOc1ccc(C(=O)Nc2ccc3nc4c(c(Nc5ccccc5OC)c3c2)CCCC4)cc1`, -7.4% (inactive); for `COc1ccc(F)cc1S(=O)(=O)N1CCCCC1`, 1.35% (inactive).
For `CCOCC(=O)NCc1ccc2c(c1)cc(C)n2C` the value was -38.5% (active); for `N#Cc1nc(Nc2cc(F)cc(Cl)c2)nc(NC2CCCC2)n1`, -27% (inactive).
The value for `COc1ccc(Cn2c(=O)c3oc4ccccc4c3n(CC(=O)Nc3ccc(F)cc3F)c2=O)cc1` was -7.86% (inactive).
Turning to `Cc1ccc(C(C)NC(=O)Cn2nc(C)c([N+](=O)[O-])c2C)cc1` (stereo not given), the activity change, negative = inhibition was -12% (inactive).
For `CCOC(=O)C1CCN(C(=O)C2CCN(S(=O)(=O)N3CCCC3)CC2)CC1` the value was -2.4% (inactive).
For `CSCCC(NC(=O)c1ccccc1)C(=O)N1CCCCCCC1` (stereo not given) the value was -32.7% (active); for `Cc1cccc(-n2ncc(C(=O)N3CCN(c4ccc(Cl)cc4)CC3)c2C2CCN(C(=O)OC(C)(C)C)CC2)c1`, 1.41% (inactive).
`CC(=O)c1ccc(N2CCN(C(=O)CCc3ccccc3)CC2)cc1`: the activity change, negative = inhibition is 3.26% (inactive).
In the case of `CCOC(=O)[C@@H]1[C@H]2COc3cc(OC)ccc3[C@@H]2N2C(=O)N(c3cccc(C)c3)C(=O)[C@@]12C`, the activity change, negative = inhibition is -0.419% (inactive).
For `CC(=O)Nc1ccc(/C=N/Nc2ccc(C(=O)c3c(C)cc4ccccn34)cc2[N+](=O)[O-])cc1` the value was -18.5% (inactive); for `Cc1cc(OCCN2CCCC2)ccc1C(C)C`, -30% (active); for `Cc1cc2c(cc3c(SCc4cccc(Cl)c4)nnc(C)n32)o1`, -2.95% (inactive).
For `Cc1nc(SCCOc2ccc(Cl)cc2)[nH]c(=O)c1Cc1ccccc1` the value was -8.51% (inactive); for `CCOCCCNC(=O)c1c(NC(=O)c2nc(SC)ncc2Cl)sc2c1CCCC2`, -26.2% (inactive); for `CCOC(=O)N1CCN(CC(=O)c2ccc3c(c2)CCN3)CC1`, -32.2% (active).
As for `COc1ccc(CC(=O)N2N=C(C)CC2(O)C(F)(F)F)cc1` (stereo not given), the activity change, negative = inhibition was -2.03% (inactive).
For `CCc1ccc(S(=O)(=O)Nc2cc3c(C(=O)OCc4ccccc4)c(C)oc3c3ccccc23)cc1` the value was 7.58% (inactive).
Take `Cc1ccc(C)c(Cn2c(=O)n(CCC(=O)NCc3ccc4c(c3)OCO4)c(=O)c3sccc32)c1`: the activity change, negative = inhibition was -5.56% (inactive).
For `CN(CC(=O)Nc1ccccc1F)S(=O)(=O)c1ccc2c(c1)c(=O)n(C)c(=O)n2C` the value was 8.37% (inactive).
Regarding `CCC(=O)Nc1c(S(=O)(=O)c2ccccc2)c2nc3ccccc3nc2n1Cc1ccccc1`, the activity change, negative = inhibition is -7.1% (inactive).
Consider `Cc1ccccc1S(=O)(=O)N1[C@@H](c2cccc(Cl)c2)C(C(=O)O)=CC[C@H]1c1ccc(Cl)cc1`, for which the activity change, negative = inhibition is -39.7% (active).
On to `CC(=O)c1cccc(NC(=O)CSc2nc3c(c(=O)[nH]2)CCC3)c1`, for which the activity change, negative = inhibition was -6.03% (inactive).
As for `O=C(CCn1c(=O)[nH]c2ccccc2c1=O)NCCCN1CCN(c2cccc(Cl)c2)CC1`, the activity change, negative = inhibition was -49% (active).
For `COc1ccc(NC(=O)c2ccco2)cc1NC(=O)c1ccc(C#N)cc1F` the value was -1.13% (inactive) and -9.12% (inactive).
